{"source": "PubChem BioAssay (Tox21)", "note": "Inconclusive results are not listed. Entries that show only a call come without a potency. Activity calls are given as the source filed them. Calls follow the shape of the full dose curve. Potency is read from the fitted curve at half-maximal effect.", "data": [{"test": "qHTS assay for small molecule agonists of the antioxidant response element (ARE) signaling pathway - cell viability counter screen (AID 743203); also: nearly all actives have a fitted effect of over 55% in size", "conditions": "ARE-bla HepG2 viability, CellTiter-Glo luminescence, 16 h; series mostly up to 73.3 µM", "description": "National Center for Advancing Translational Sciences [NCATS]\nNIH Chemical Genomics Center [NCGC]\nU.S. Environmental Protection Agency [EPA]\nNational Institutes of Environmental Health Sciences [NIEHS]\nNational Toxicology Program [NTP]\nU.S. Food and Drug Administration [FDA]\nOxidative stress has been implicated in the pathogenesis of a variety of diseases ranging from cancer to neurodegeneration. The antioxidant response element (ARE) signaling pathway plays an important role in the amelioration of oxidative stress. The CellSensor ARE-bla HepG2 cell line (Invitrogen) can be used for analyzing the Nrf2/antioxidant response signaling pathway. Nrf2 (NF-E2-related factor 2) and Nrf1 are transcription factors that bind to AREs and activate these genes. The CellSensor ARE-bla Hep G2 cell line contains a beta-lactamase reporter gene under control of the Antioxidant Response Element (ARE) stably integrated into HepG2 cells. The activation of the report gene under culture conditions can be detected by fluorescence intensity. This cell line has been used to screen the Tox21 10K compound library to identify agonists that induce oxidative stress. The cytotoxicity of the Tox21 compound library against the ARE-bla cell line was tested in parallel by measuring the cell viability using CellTiter-Glo assay (Promega, Madison, WI) in the same wells.\nTox21 Assay Protocol Summary:\nARE-bla HepG2 cells were dispensed at 2,000 cells/5 ul/well in 1536-well white wall/solid bottom plates using a Multidrop Combi (ThermoFisher Scientific, Waltham, MA) dispenser. After the assay plates were incubated at 37C/5% CO2 for 5 hrs, 23 nL of compounds dissolved in DMSO, positive controls or DMSO only was transferred to the assay plate by a pintool work station (Kalypsys, San Diego, CA). The plates were incubated at 37C/5% CO2 for 16 hrs, followed by addition of 4 ul/well of CellTiter-Glo reagent into the assay plates using a Flying Reagent Dispenser (Aurora Discovery, San Diego, CA). After 30 min incubation at room temperature, the luminescence intensity in the assay plates was measured using a ViewLux (PerkinElmer, Shelton, CT) plate reader.", "values": [{"smiles": "C[N+]1(C)CCC(=C(c2ccccc2)c2ccccc2)CC1", "Potency": "inactive"}, {"smiles": "O=C(O)c1ccccc1NCCc1ccccc1", "Potency": "inactive"}, {"smiles": "Cc1cnc(C)c(C)n1", "Potency": "inactive"}, {"smiles": "C=CC(C)(C)CC(=O)OC", "Potency": "inactive"}, {"smiles": "CCNC(=O)N1CCN(CCCC(c2ccc(F)cc2)c2ccc(F)cc2)CC1", "Potency": "inactive"}, {"smiles": "O=C(O)c1cccc(O)c1", "Potency": "inactive"}, {"smiles": "CC(=O)N(c1onc(C)c1C)S(=O)(=O)c1ccc(N)cc1", "Potency": "inactive"}, {"smiles": "O=C(NCCCN1CCOCC1)c1ccc(Cl)cc1", "Potency": "inactive"}, {"smiles": "CC1=CC(O)CC(C)(C)C1", "note": "(stereo not given)", "Potency": "inactive"}, {"smiles": "CC(=O)Nc1ccc(N)cc1", "Potency": "inactive"}, {"smiles": "O=C(CCCN1CCC(O)(c2ccc(Br)cc2)CC1)c1ccc(F)cc1", "Potency": "29.8 µM (active)"}, {"smiles": "Cc1ccc(S(=O)(=O)NC2CCCCC2)cc1", "Potency": "inactive"}, {"smiles": "CC1=CC(=O)CC(C)(C)C1(O)/C=C/C(C)=C\\C(=O)O", "note": "(stereo not given)", "Potency": "inactive"}, {"smiles": "C[Si](NC1CCCCC1)(NC1CCCCC1)NC1CCCCC1", "Potency": "inactive"}, {"smiles": "CCCCCCCCCOC(C)=O", "Potency": "inactive"}, {"smiles": "CN(C)C(=O)Nc1ccc(Oc2ccc(Cl)cc2)cc1", "Potency": "inactive"}, {"smiles": "C/C=C/C=C/CCCCCCCO", "Potency": "inactive"}, {"smiles": "CCC(C)(O)CCC=C(C)C", "note": "(stereo not given)", "Potency": "inactive"}, {"smiles": "O=C(OCCOCCO)c1ccccc1Nc1cccc(C(F)(F)F)c1", "Potency": "inactive"}, {"smiles": "NCC1CCCC(CN)C1", "note": "(stereo not given)", "Potency": "inactive"}, {"smiles": "CC(C)CCCC(=O)O", "Potency": "inactive"}, {"smiles": "CC(C)CCCCCOC(=O)CCCCC(=O)OCCCCCC(C)C", "Potency": "inactive"}, {"smiles": "c1ccc(COCc2ccccc2)cc1", "Potency": "inactive"}, {"smiles": "CCCC1C(CC)=CC(CC)=CN1c1ccccc1", "note": "(stereo not given)", "Potency": "inactive"}, {"smiles": "CCCOc1ccc(S(=O)(=O)N2CCN(CC)CC2)cc1-c1nc2c(CC)n(Cc3ccccn3)nc2c(=O)[nH]1", "Potency": "inactive"}, {"smiles": "CC(=O)CC(c1ccc([N+](=O)[O-])cc1)c1c(O)c2ccccc2oc1=O", "note": "(stereo not given)", "Potency": "inactive"}, {"smiles": "Nc1ccc(S(=O)(=O)O)c(N)c1", "Potency": "inactive"}, {"smiles": "O=C(C(=O)c1ccccc1)c1ccccc1", "Potency": "inactive"}, {"smiles": "C=CC(C)(O)CCCC(C)CCCC(C)CCCC(C)C", "note": "(stereo not given)", "Potency": "inactive"}, {"smiles": "CCCCCCCC/C=C\\CCCCCCCC(=O)OC", "Potency": "inactive"}, {"smiles": "Cc1ccc(S)cc1", "Potency": "inactive"}, {"smiles": "CCCCN(CCCC)CCCOC(=O)c1ccc(N)cc1", "Potency": "inactive"}, {"smiles": "O=C(O)c1cccnc1C(=O)O", "Potency": "inactive"}, {"smiles": "CCOC(=O)[C@@H](C)Oc1ccc(Oc2nc3ccc(Cl)cc3o2)cc1", "Potency": "inactive"}, {"smiles": "CCC(=O)Oc1ccc(/C(CC)=C(\\CC)c2ccc(OC(=O)CC)cc2)cc1", "Potency": "inactive"}, {"smiles": "Cc1cc(C(=C2C=CC(=Nc3ccc(S(=O)(=O)O)cc3S(=O)(=O)O)C=C2)c2ccc(Nc3ccc(S(=O)(=O)O)cc3)cc2)ccc1N", "Potency": "inactive"}, {"smiles": "C[C@@H]1C[C@H]2[C@@H]3CCC4=CC(=O)C=C[C@]4(C)[C@@]3(F)[C@@H](O)C[C@]2(C)[C@@]1(O)C(=O)CO", "Potency": "inactive"}, {"smiles": "ON(Cc1ccccc1)Cc1ccccc1", "Potency": "inactive"}, {"smiles": "O=Cc1c(Cl)cccc1Cl", "Potency": "inactive"}, {"smiles": "CCCCCCCC/C=C\\CCCCCCCC(=O)OC(CO)CO", "Potency": "inactive"}]}]}
